For test [1], the target named is Rap guanine nucleotide exchange factor 3 (Homo sapiens) (UniProt O95398). The test is described as follows: Confirmatory qHTS for antagonist of cAMP-regulated guanine nucleotide exchange factor 3 (EPAC1) (AID 1645880). Note: nearly all actives have a fitted effect of over 55% in size. Note: potency is the fitted concentration of half-maximal effect. An outline of the steps:
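Released BODIPY-GDP fluoresces less than Rap1-bound BODIPY-GDP; the signal is followed at 480/540 nm at 5-min intervals over 30 min, after 5 min at room temperature. Reactions contain 100 nM EPAC1, 250 nM RAP1B-BODIPY-GDP and 50 uM GDP; results are normalized to ATA and DMSO.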
A general note: In qHTS, concentration-response curves come from the screen itself.

For test [2] the target is unchanged. The test is described as follows: Confirmatory qHTS for agonist of cAMP-regulated guanine nucleotide exchange factor 3 (EPAC1) (AID 1645881).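 Note: EPAC1 catalysed release of BODIPY-GDP from Rap1B seen as fluorescence loss; 100% = effect of cAMP agonist control; nearly all actives have a fitted effect of over 75% in size.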
Test [3] deals with Rap guanine nucleotide exchange factor 4 (Homo sapiens) (UniProt Q8WZA2). As to the kind of experiment: Confirmatory qHTS for agonist of cAMP-regulated guanine nucleotide exchange factor 4 (EPAC2) (AID 1645884).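 Note: nucleotide exchange releases bodipy-GDP from Rap1 and this lowers its fluorescence; % is set by controls: 0 for no effect and ±100 for the full control effect; nearly all actives have a fitted effect of over 65% in size.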
Sequence of Rap guanine nucleotide exchange factor 4 (Homo sapiens) (Q8WZA2 whole entry, looked up): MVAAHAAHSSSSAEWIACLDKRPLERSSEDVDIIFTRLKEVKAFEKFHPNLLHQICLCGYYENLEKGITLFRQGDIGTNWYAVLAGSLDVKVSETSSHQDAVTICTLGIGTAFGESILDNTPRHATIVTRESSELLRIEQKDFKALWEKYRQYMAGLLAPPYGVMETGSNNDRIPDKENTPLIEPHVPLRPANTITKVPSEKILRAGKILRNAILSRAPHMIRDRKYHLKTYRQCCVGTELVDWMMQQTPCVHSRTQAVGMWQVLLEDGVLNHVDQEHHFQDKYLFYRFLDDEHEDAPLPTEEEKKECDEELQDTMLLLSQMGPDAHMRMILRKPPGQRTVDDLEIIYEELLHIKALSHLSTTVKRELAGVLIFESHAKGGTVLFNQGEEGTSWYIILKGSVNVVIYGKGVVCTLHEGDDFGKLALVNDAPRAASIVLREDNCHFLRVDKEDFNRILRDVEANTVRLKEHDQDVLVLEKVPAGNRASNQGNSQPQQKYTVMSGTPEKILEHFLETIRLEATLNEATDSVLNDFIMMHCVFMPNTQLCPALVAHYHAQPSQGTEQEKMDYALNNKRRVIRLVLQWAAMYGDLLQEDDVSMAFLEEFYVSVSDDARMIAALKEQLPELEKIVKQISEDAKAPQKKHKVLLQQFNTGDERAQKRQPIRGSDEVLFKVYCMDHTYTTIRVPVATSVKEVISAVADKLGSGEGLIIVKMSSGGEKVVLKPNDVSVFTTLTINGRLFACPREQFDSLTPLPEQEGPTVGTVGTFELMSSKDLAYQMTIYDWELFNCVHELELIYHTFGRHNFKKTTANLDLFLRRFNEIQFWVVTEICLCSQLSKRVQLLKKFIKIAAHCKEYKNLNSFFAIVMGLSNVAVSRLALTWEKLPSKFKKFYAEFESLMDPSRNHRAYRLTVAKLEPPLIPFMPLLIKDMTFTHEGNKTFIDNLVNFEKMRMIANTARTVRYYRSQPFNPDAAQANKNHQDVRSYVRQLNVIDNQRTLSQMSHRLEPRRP
Test [4] has the same target. The test is described as follows: Confirmatory qHTS for antagonist of cAMP-regulated guanine nucleotide exchange factor 4 (EPAC2) (AID 1645885). For activity change, negative = inhibition: % is set by controls: 0 for no effect and ±100 for the full control effect. Note: nearly all actives have a fitted effect of over 25% in size. Note: potency is the fitted concentration of half-maximal effect.
Test [5] addresses Rap guanine nucleotide exchange factor 3 (Homo sapiens) (UniProt O95398). As to the kind of experiment: Counterscreen qHTS for antagonist of cAMP-regulated guanine nucleotide exchange factor 3 (EPAC1) (AID 1645888). Note: % of control where 0% means no effect. In outline:
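Rap1B-BODIPY-GDP 250 nM + GDP 50 uM; cpds 7-pt, final 9.74 nM–152 uM (activator mode) or from 7.32 nM upwards (inhibitor mode); RT; FI 480/540 nm at 5 and 30 min, then ± cAMP, reread.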

Results filed as inconclusive are left out. Values without a mark were called inactive. Calls of active or inactive are those of the source. Calls come from the whole dose curve; as a rule, active = well fitted curve in the direction sought with a large enough effect; inconclusive = small, poorly fitted or top-dose-only effect, or another doubt; inactive = no such curve, though single readings can be large; an effect the other way counts as inactive or inconclusive.

Sequence of Rap guanine nucleotide exchange factor 3 (Homo sapiens) (O95398 whole entry, looked up): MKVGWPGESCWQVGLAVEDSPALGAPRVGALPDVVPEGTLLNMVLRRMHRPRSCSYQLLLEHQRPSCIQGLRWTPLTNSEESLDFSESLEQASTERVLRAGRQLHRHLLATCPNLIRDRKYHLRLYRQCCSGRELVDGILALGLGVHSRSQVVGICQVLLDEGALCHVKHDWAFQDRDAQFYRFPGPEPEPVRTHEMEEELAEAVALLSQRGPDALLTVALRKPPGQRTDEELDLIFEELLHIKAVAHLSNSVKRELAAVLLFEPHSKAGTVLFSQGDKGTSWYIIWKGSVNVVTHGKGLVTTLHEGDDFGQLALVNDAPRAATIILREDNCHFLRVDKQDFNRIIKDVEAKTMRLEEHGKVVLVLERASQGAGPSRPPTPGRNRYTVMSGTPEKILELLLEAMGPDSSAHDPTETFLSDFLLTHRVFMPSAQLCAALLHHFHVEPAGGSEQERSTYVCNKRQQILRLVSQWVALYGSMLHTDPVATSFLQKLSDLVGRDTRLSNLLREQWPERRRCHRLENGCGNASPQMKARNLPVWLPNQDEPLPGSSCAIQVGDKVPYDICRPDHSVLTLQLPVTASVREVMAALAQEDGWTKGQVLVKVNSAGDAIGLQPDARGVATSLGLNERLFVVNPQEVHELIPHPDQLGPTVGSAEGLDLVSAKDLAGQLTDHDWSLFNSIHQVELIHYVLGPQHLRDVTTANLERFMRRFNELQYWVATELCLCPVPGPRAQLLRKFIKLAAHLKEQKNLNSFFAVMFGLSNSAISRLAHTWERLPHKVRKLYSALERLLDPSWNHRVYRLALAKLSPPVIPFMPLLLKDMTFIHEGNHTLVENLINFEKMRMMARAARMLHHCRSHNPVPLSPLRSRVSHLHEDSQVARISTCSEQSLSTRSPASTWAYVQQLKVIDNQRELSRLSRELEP

As to `COc1ccc(C(Sc2ccccc2)c2ccccc2)cc1OC` (stereo not given), the Potency result in test [1], in test [2], in test [3] and in test [5] was “inactive” in each case. Moreover, the Potency in test [4] is 21.3 µM (active).

Take `C(=C\c1ccccc1)/CN1CCN(C(c2cc3ccccc3o2)c2nnnn2C2CCCC2)CC1` (stereo not given): the Potency entry in test [1], in test [2] and in test [4] was “inactive” throughout. Besides, the activation in test [3] is 0% [at 17.1 µM, percent relative to cAMP agonist control]. In test [5], the activity change, negative = inhibition was 19.5% [at 30.8 µM].

With `COc1ccccc1NC(=O)c1sc2nc(C)c(C(=O)Nc3ccc(C)cc3C)c(-c3ccco3)c2c1N`, the Potency entry in test [1], in test [2], in test [3] and in test [5] was “inactive” each time. In addition, in test [4], the outcome was “inactive [at 12.7 µM]”.

Turning to `COCCCN1C(=O)C(CC(=O)NCc2cccc3ccccc23)CC(C(=O)N2CCCCCC2)=C1C` (stereo not given), the Potency entry in test [1], in test [2], in test [3], in test [4] and in test [5] was “inactive” in each case.

In the case of `Cc1cccc(N2CCN(c3ccc(C(=O)O)cc3NC(=O)c3ccccc3F)CC2C)c1` (stereo not given), the Potency in test [1] is 84.9 µM (active). In addition, the Potency result in test [2], in test [3] and in test [5] was “inactive” in each case. Further, the outcome in test [4] was “inactive [at 12.7 µM]”.

As to `COc1ccc2oc(C)c(C(=O)c3ccc(C)cc3)c2c1`, the Potency result in test [1], in test [2] and in test [4] was “inactive” each time. Moreover, the activation in test [3] is 14.7% [at 17.1 µM, percent relative to cAMP agonist control]. In addition, the activity change, negative = inhibition in test [5] was -20.6% [at 30.8 µM].

For `COc1ccc(-c2nc3n(c(=O)c2C#N)CCS3)cc1`, the Potency result in test [1], in test [2] and in test [4] was “inactive” each time. Also, the activation in test [3] is 4.85% [at 17.1 µM, percent relative to cAMP agonist control]. For the same compound, the activity change, negative = inhibition in test [5] was -1.96% [at 30.8 µM].

Regarding `CCN(CC)CCn1c2c(c(SCC(=O)Nc3nc4ccccc4s3)nc1=O)CCCC2`, the Potency result in test [1], in test [2], in test [3], in test [4] and in test [5] was “inactive” each time.

As for `CCOC(=O)c1ccccc1NC(=O)c1c(-c2ccccc2)noc1C`, the Potency entry in test [1], in test [2], in test [3], in test [4] and in test [5] was “inactive” throughout.

For the compound `CCOC(=O)C1=C(C)Nc2nnnn2C1c1ccc(OC)c(Br)c1` (stereo not given), the Potency result in test [1], in test [2] and in test [4] was “inactive” each time. Besides, the activation in test [3] is 8.47% [at 17.1 µM, percent relative to cAMP agonist control]. Besides, the activity change, negative = inhibition in test [5] was 1.39% [at 30.8 µM].

In the case of `N#Cc1c(NC(=O)c2ccccc2)sc2c1CCCCC2`, the Potency entry in test [1], in test [2] and in test [4] was “inactive” each time. The activation in test [3] is 10.4% [at 17.1 µM, percent relative to cAMP agonist control]. Moreover, the activity change, negative = inhibition in test [5] was 2.87% [at 30.8 µM].

Take `CC(=O)N1CCc2nc3sc(C(=O)Nc4ccc(Cl)cc4F)c(N)c3c(C(F)(F)F)c2C1`: the Potency entry in test [1], in test [2], in test [3] and in test [5] was “inactive” in each case. The outcome in test [4] was “inactive [at 12.7 µM]”.

For the compound `Cc1ccc(C(=O)Nc2ccc(N3CCOCC3)c3nonc23)cc1[N+](=O)[O-]`, in test [1], the Potency was 47.8 µM (active). The Potency result in test [2], in test [3], in test [4] and in test [5] was “inactive” each time.

In the case of `CCOc1ccc(C2=CC(c3cccc(Br)c3)n3c(nc4ccccc43)N2)cc1Cl` (stereo not given), the Potency entry in test [1], in test [2], in test [3], in test [4] and in test [5] was “inactive” in each case.

As to `CC(C)(CNC(=O)Cc1ccc(NS(=O)(=O)c2cccc(C(F)(F)F)c2)cc1)N1CCOCC1`, the Potency entry in test [1], in test [2] and in test [4] was “inactive” throughout. The activation in test [3] was 1.17% [at 17.1 µM, percent relative to cAMP agonist control]. In addition, in test [5], the activity change, negative = inhibition is 10.3% [at 30.8 µM].

For the compound `O=C1NC(=O)C(c2ccccc2)(c2ccccc2)N1S(=O)(=O)c1ccccc1`, the Potency result in test [1], in test [2], in test [3], in test [4] and in test [5] was “inactive” each time.

Take `O=C(Nc1ccccc1)c1ccccc1Br`: the Potency entry in test [1], in test [2], in test [3], in test [4] and in test [5] was “inactive” throughout.

For the compound `Cc1ccc2nc(-c3ccccc3)c(Cc3ccccn3)n2c1`, the Potency entry in test [1], in test [2], in test [3], in test [4] and in test [5] was “inactive” throughout.

Turning to `COc1cc(/C=C2\SC(=S)N(NS(=O)(=O)c3ccc(C)cc3)C2=O)ccc1O`, in test [1], the Potency is 22.4 µM (active). Also, the Potency result in test [2] and in test [4] was “inactive” throughout. Further, the activation in test [3] is 2.55% [at 17.1 µM, percent relative to cAMP agonist control]. In addition, in test [5], the activity change, negative = inhibition is -2.35% [at 30.8 µM].

With `Cc1cc(-c2ccc(Br)s2)nc(-n2cccc2)n1`, the Potency entry in test [1], in test [2], in test [3], in test [4] and in test [5] was “inactive” throughout.

As to `COc1ccc(-c2cc(C(F)F)n3ncc(C(=O)N4CCc5ccccc54)c3n2)cc1`, the Potency result in test [1], in test [2], in test [3], in test [4] and in test [5] was “inactive” each time.

Turning to `Cc1ccc(/C=C/C(=O)Nc2ccc(S(=O)(=O)Nc3cc(C)nc(C)n3)cc2)cc1`, the Potency result in test [1], in test [2], in test [3], in test [4] and in test [5] was “inactive” throughout.

As to `COc1cccc(NC(=O)Cn2cc(C(=O)C3CC3)c3ccccc32)c1`, the Potency result in test [1], in test [2], in test [3], in test [4] and in test [5] was “inactive” throughout.

On to `Cc1ccc2nc3sc(C(=O)N4CCCc5ccccc54)c(N)c3cc2c1`, for which the Potency entry in test [1], in test [2] and in test [4] was “inactive” in each case. Besides, the activation in test [3] is 4.98% [at 17.1 µM, percent relative to cAMP agonist control]. Also, the activity change, negative = inhibition in test [5] was -0.0356% [at 30.8 µM].
